# Hits are enriched below; roughly 3.1% of the tested compounds scored in any of these assays.
# FGF22 binding = FGF22 (human) thermal shift binding | Q9HCT0 | activity (Tm shift, normalised), % at 9.99 µM | actives 1.5% (n = 340,000) | recombinant FGF22 thermal shift, SYPRO orange fluorescence; percent of sucrose octasulfate shift, DMSO zero;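 active = mean Tm shift, scaled 0 neutral to 100 positive control, at about 1.3% or above, every replicate too, limit read from the data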
# SIRT5 inh = inhibitors of human sirtuin-5 desuccinylase; Q9NXA8; Purified SirT5, succinyl-peptide AMC, trypsin-coupled fluorescence; inhibition, % at 15 µM; actives 1.1% (n = 330,000); AID 652115; in the data active = inhibition above about 15%
# CASP6 VEID inh = blocks human caspase-6 cleavage activity. P55212. purified caspase-6, Z-VEID-R110 cleavage fluorescence. inhibition, % at 12.5 µM. actives 0.53% (n = 350,000). AID 686996;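 active = mean inhibition across replicates at least about 35%, with every replicate also reaching that limit, limit read from the data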;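 also: 0% = median of neutral control wells and 100% = no fluorescence left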
# ERAP1 inh = ERAP1 (human) enzyme inhibition. actives 0.15% (n = 340,000). Q9NZ08. recombinant ERAP1, Leu-AMC fluorescence, 60 min. inhibition, % at 10.7 µM. AID 652197;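 active = mean replicate inhibition of at least 30%, or all replicates individually reaching that 30% level; inactive = mean below 30% and not every replicate reaching it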;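 also: 0% = neutral control wells and 100% = L-leucinethiol positive control wells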
# Target sequence (Q9NZ08 whole entry, looked up): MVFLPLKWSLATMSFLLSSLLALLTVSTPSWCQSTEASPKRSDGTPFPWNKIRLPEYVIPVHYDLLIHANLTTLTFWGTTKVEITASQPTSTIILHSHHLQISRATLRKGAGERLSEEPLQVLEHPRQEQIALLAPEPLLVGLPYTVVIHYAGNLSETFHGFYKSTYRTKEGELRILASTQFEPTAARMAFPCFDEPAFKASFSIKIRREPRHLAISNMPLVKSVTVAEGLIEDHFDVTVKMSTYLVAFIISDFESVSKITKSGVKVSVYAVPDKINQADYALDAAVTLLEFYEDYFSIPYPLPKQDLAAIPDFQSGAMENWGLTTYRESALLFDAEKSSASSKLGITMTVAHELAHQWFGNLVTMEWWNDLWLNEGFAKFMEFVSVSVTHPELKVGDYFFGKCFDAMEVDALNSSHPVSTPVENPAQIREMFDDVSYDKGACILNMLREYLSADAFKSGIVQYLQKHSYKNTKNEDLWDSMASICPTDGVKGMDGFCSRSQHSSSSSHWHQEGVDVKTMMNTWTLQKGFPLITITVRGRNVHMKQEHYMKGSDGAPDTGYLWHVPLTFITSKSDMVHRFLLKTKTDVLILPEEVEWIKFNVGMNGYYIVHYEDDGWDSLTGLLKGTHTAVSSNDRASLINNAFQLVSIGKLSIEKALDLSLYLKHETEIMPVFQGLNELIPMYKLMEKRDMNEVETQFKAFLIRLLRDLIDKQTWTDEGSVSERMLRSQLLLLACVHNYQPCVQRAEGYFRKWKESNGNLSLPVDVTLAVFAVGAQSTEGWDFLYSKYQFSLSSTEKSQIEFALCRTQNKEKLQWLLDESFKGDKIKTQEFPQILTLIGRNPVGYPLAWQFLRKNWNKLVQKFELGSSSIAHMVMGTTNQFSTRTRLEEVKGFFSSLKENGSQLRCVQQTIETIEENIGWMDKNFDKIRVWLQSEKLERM
# Numbers without * were called inactive; / = not tested or not shown.
SMILES,FGF22 binding,SIRT5 inh,CASP6 VEID inh,ERAP1 inh
CCC(Sc1nc(C)cc(C)n1)C(=O)Nc1cc(C)on1 (stereo not given),43.5*,-2.4,-0.5,-1.6
CCCc1nn2c(N)c(/C=C3\C=Nc4ccccc43)c(=O)nc2s1,0.2,-0.8,-3.7,-0.3
Nc1cc(S(=O)(=O)c2ccc(O)c(N)c2)ccc1O,-0.2,16.1*,15.0,-3.0
Cc1ccc(S(=O)(=O)N(C)C[C@@H]2OCCCC[C@@H](C)Oc3ccc(NS(=O)(=O)c4c(C)noc4C)cc3C(=O)N([C@@H](C)CO)C[C@@H]2C)cc1,-0.1,4.6,-2.6,-2.7
CC1CCN(c2nc(Cl)nc(Nc3ccc([N+](=O)[O-])cc3)n2)CC1,-0.3,4.3,-1.5,-1.2
CCNC(=O)[C@H]1[C@H](CO)[C@H]2Cn3c(ccc(-c4cccnc4)c3=O)[C@H]2N1Cc1ccc2c(c1)OCO2,-0.1,11.9,1.9,-0.5
COc1ccc(CN2CCN(Cc3cccc(OC)c3)C(CCO)C2)cc1 (stereo not given),0.2,-2.0,7.3,-3.3
COc1cc(NC(=S)N2CCCC(CO)C2)c(OC)cc1Cl (stereo not given),44.5*,-0.7,1.0,-0.2
Cc1ccc(S(=O)(=O)Nc2ccc3c(c2)CC(=O)N([C@H](C)CO)C[C@H](C)[C@H](CN(C)Cc2ccc(-c4ccccc4)cc2)O3)cc1,0.1,3.0,1.5,-1.2
CSc1ccccc1C(=O)C1CCCN(C(=O)c2csnn2)C1 (stereo not given),43.2*,0.7,-0.4,0.2
CCCCn1c(=N)n(CC(O)c2ccccc2)c2ccccc21 (stereo not given),0.3,-2.7,3.0,-1.6
Cc1ccccc1OC1(C)CCN(Cc2ccc(-c3ccccn3)cc2)C1 (stereo not given),0.1,/,84.5*,-2.3
Cc1ccc2nc3c(cc(C(N)=S)c(=N)n3CCCOC(C)C)c(=O)n2c1,-0.1,-35.1,11.4,33.3*
CN1[C@@H]2c3ccc(-c4cccc(F)c4)c(=O)n3C[C@H]1[C@H](CO)[C@H]2C(=O)N1CCCCC1,-0.1,-10.8,0.6,0.0
Cc1cc(C)c(OCCCCN(C)C)c(Br)c1,0.1,15.3*,0.7,6.6
O=C(C[C@H]1CC[C@H]2[C@@H](COC[C@@H](O)CN2C(=O)c2ccc3c(c2)OCO3)O1)NC1CCC1,0.1,9.1,3.4,1.0
CC(=O)N1[C@H](CNC(=O)CN(C)C)[C@H](c2ccc(C3=CCCCC3)cc2)[C@@H]1CO,-0.1,-5.0,/,/
NC(=S)NN=C1CCSCC1,43.1*,/,-1.8,0.5
O=c1c2ccc([N+](=O)[O-])cc2ncn1CCOc1cccc(Br)c1,43.0*,-1.2,2.5,2.1
O=C1COc2cc(ccc2[N+](=O)[O-])Oc2ccc(cc2Cl)C(=O)CCCCO1,0.0,17.6*,2.1,0.2
COc1ccc(C(=O)C2CCCN(S(=O)(=O)C(C)C)C2)c(C)c1 (stereo not given),0.7,24.6*,4.3,1.7
C[C@@H]1CN([C@H](C)CO)C(=O)c2cc(NS(=O)(=O)c3ccc(F)cc3)ccc2O[C@H]1CN(C)Cc1ccccc1,0.2,3.6,-0.7,-1.7
O=C1Nc2ccccc2Oc2cc([N+](=O)[O-])ccc21,43.2*,1.7,0.2,-6.0
N#Cc1c(SCC(=O)Nc2ccccc2C(F)(F)F)sc2c(O)cc(=O)[nH]c12,-1.1,5.2,42.7*,1.9
CC(=O)Nc1ccc(C(=O)Nc2nc(-c3cccnc3)cs2)cc1,43.3*,-4.7,-1.4,2.3
SMILES,FGF22 binding,SIRT5 inh,CASP6 VEID inh,ERAP1 inh
COc1ccccc1Cc1nc(-c2ccncc2)no1,43.1*,-8.5,-0.3,0.0
O=C(CN1CCOCC1)NCC[C@H]1CC[C@@H](NS(=O)(=O)c2ccc(Cl)cc2)[C@@H](CO)O1,-0.3,32.3*,1.9,-0.8
COc1ccc(S(=O)(=O)Nc2cccc3c2O[C@H](CN(C)S(=O)(=O)c2ccc(C)cc2)[C@@H](C)CN([C@H](C)CO)C3=O)cc1,-0.2,/,/,/
C[C@H](CO)N1C[C@H](C)[C@H](CN(C)Cc2ccc(Oc3ccccc3)cc2)Oc2ccc(NC(=O)CCC(F)(F)F)cc2C1=O,-0.4,15.1*,2.2,-1.1
COCCNC(=O)C[C@@H]1C[C@@H]2c3cc(NC(=O)NC4CCCCC4)ccc3O[C@@H]2[C@H](CO)O1,0.3,0.5,0.3,-1.9
c1ccc(Nc2nc(N3CCCC3)nc(N3CCOCC3)n2)cc1,0.1,-3.7,-1.8,-0.6
CC(Sc1nc(-c2ccccc2)cc(C(F)(F)F)n1)C(=O)O (stereo not given),0.5,3.4,1.7,-3.8
O=C(O)c1cc(-c2ccc(/C=N/NC(=S)Nc3ccccc3)o2)ccc1Cl,0.1,16.1*,/,-15.8
N=c1sccn1CC(=O)Nc1ccc(S(N)(=O)=O)cc1,-0.3,-0.7,1.3,-3.4
C[C@@H]1CN([C@H](C)CO)C(=O)Cc2cc(NC(=O)CCCCCC(=O)Nc3ccccc3N)ccc2O[C@H]1CN(C)Cc1ccc(Cl)c(Cl)c1,0.0,6.9,0.3,-2.2
CCC(=O)N1CC2(C1)[C@H](c1ccc(-c3cccc(OC)c3)cc1)[C@@H](CO)N2C(C)=O,-0.1,-2.8,3.3,-0.1
C[C@@H]1CCCCO[C@@H](CN(C)Cc2ccccc2)[C@@H](C)CN([C@@H](C)CO)C(=O)c2cc(NS(=O)(=O)c3ccc(Cl)cc3)ccc2O1,/,17.9*,0.0,-1.5
C[C@H]1CN([C@@H](C)CO)S(=O)(=O)c2ccc(C#Cc3ccncc3)cc2O[C@@H]1CN(C)S(=O)(=O)c1ccc(F)cc1,-0.1,-2.0,0.0,1.5
COc1ccccc1-c1cnc2c(c1)C(=O)N([C@H](C)CO)C[C@@H](C)[C@H](CN(C)C)O2,-0.7,-0.2,1.3,-0.1
CCC(C)[C@H](NC(=O)N1CCn2c1nc1ccccc12)C(=O)NCCc1ccc(OC)c(OC)c1 (stereo not given in full),-0.2,1.0,3.6,-0.9
CN(C)CC(=O)N[C@@H]1C=C[C@H](CC(=O)NCCN2CCCCC2)O[C@@H]1CO,0.1,1.9,0.2,-0.6
COc1ccc(OC)c(NC(=O)C2CCN(C(=O)c3cccs3)CC2)c1,0.1,22.1*,-1.1,7.1
O=C(CCl)NC(Cc1c[nH]c2ccc(OCc3ccccc3)cc12)C(=O)O (stereo not given),-0.1,-1.2,36.0*,-2.4
COc1ccc(C(=O)C2CCCN(S(=O)(=O)N(C)C)C2)c(C)c1 (stereo not given),0.1,-1.5,-3.9,1.3
O=C(CN1CCOCC1)NCC[C@@H]1CC[C@H](NC(=O)Nc2ccc(F)cc2)[C@H](CO)O1,-0.5,25.9*,0.5,-0.4
C[C@H]1CN([C@@H](C)CO)C(=O)Cc2cc(NC(=O)CCN3CCOCC3)ccc2O[C@@H]1CN(C)S(=O)(=O)c1ccc(Cl)cc1,0.0,0.4,1.6,-0.7
Nc1nc(-c2ccc(-c3ccccc3)cc2)cs1,42.7,-1.3,0.1,2.3
O=C(O)CN1C(=O)CSC1=S,-0.3,0.2,7.8,2.8

# High-throughput results: PubChem BioAssay, Broad Institute
